Test results from PubChem BioAssay (NCATS).
Records with an inconclusive call do not appear. Activity calls are given as the source filed them. The call rests on the fitted dose curve.

Tests used:
[1] = Primary qHTS for inhibitors of SARS-S pseudo-typed particle cell entry (AID 1479145); further: nearly all actives have a fitted effect of over 45% in size
[2] = Primary qHTS for Huh7 cytotoxicity: counterscreen for inhibitors of MERS-S pseudotyped particle cell entry (AID 1479147)
[3] = Primary qHTS for inhibitors of MERS-S pseudo-typed particle cell entry (AID 1479149); further: nearly all actives have a fitted effect of over 60% in size
[4] = Primary qHTS for Vero E6 cytotoxicity: counterscreen for inhibitors of SARS-S pseudo-typed particle cell entry (AID 1479150)

Measured: Potency

NC(=Nc1ccccc1)Nc1ccccc1
inactive: [1] | [2] | [3] | [4]

CCN1CCN(C(=O)N[C@@H](C(=O)N[C@@H]2C(=O)N3C(C(=O)O)=C(CSc4nnnn4C)CS[C@H]23)c2ccc(O)cc2)C(=O)C1=O
inactive: [1] | [2] | [3] | [4]

CCCCNC(=O)NS(=O)(=O)c1ccc(C)cc1
inactive: [1] | [2] | [3] | [4]

CCCN[C@H]1CCc2nc(N)sc2C1
inactive: [1] | [2] | [3] | [4]

CCCN(CCC)S(=O)(=O)c1ccc(C(=O)O)cc1
inactive: [1] | [2] | [3] | [4]

CCCNC(=O)NS(=O)(=O)c1ccc(Cl)cc1
inactive: [1] | [2] | [3] | [4]

CC(C)(C)C(=O)OCOP(=O)(COCCn1cnc2c(N)ncnc21)OCOC(=O)C(C)(C)C
inactive: [1] | [2] | [3] | [4]

N[C@@H]1CONC1=O
inactive: [1] | [2] | [3] | [4]

CC(COc1ccccc1)N(CCCl)Cc1ccccc1 (configuration not stated)
inactive: [1] | [2] | [3] | [4]

CN(CCOc1ccc(NS(C)(=O)=O)cc1)CCc1ccc(NS(C)(=O)=O)cc1
inactive: [1] | [2] | [3] | [4]

N=c1nc(N2CCCCC2)cc(N)n1O
inactive: [1] | [2] | [3] | [4]

COc1cc(Cc2cnc(N)nc2N)cc(OC)c1OC
inactive: [1] | [2] | [3] | [4]

CC(=O)SC[C@@H](C)C(=O)N1CCC[C@H]1C(=O)N[C@@H](Cc1ccccc1)C(=O)O
inactive: [1] | [2] | [3] | [4]
